# Bioassay records (PubChem BioAssay)
# Cycloheximide cs: counter-screen for Shiga toxin inhibitors: cycloheximide protein synthesis inhibition | max response, % | cell reporter, cycloheximide protein synthesis inhibition counterscreen | 300,000 tested, 12% active | AID 2314; in the data active = max response mostly above about 13%, no sharp cut-off; inactive = mostly below about 14%; note: read at 38.3 µM for the half of the compounds with a filed dose; 0% is about no effect
# SARS PLP yeast: inhibitors of SARS-CoV papain-like protease in yeast; 330,000 tested, 0.19% active; S. cerevisiae expressing SARS-CoV PLpro, growth rescue; Potency, µM (highest dose often 32.9 µM), without a hit: top-dose activity, positive = growth rescue, usual class: activators; AID 485353; note: potency is the fitted concentration of half-maximal effect; 0% is about no effect; nearly all actives have a fitted effect of over 55% in size
# Pf growth 48h: inhibits P. falciparum growth in the first generation, 48 h | P. falciparum luciferase growth in erythrocytes, 48 h | 310,000 tested, 5.9% active | Potency, µM (highest dose often 28.7 µM), for the others: at the top dose activity change, negative = inhibition, most hits filed as inhibitors; active = well fitted inhibition curve with a large enough effect; inconclusive = small, poorly fitted or top-dose-only effect, or another doubt; inactive = no such curve, though single readings can be large or run the other way; note: potency is the fitted concentration of half-maximal effect; % is set by controls: 0 for no effect and ±100 for the full control effect
#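 Luciferase-expressing parasites in RBCs, 2% Hct / 0.1% parasitemia final; RPMI 1640 + 0.5% Albumax; 37 C, 5% CO2, one generation; luminescence read-out, lower signal = inhibition.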
# Shiga toxin inh: inhibitors of Shiga toxin in Vero cells | Vero cells, Shiga toxin protein synthesis inhibition reporter | inhibition, % at 38.7 µM | 290,000 tested, 9.2% active | AID 2315; in the data active = inhibition mostly above about 28%, no sharp cut-off; inactive = mostly below about 43%; note: 0% is about no effect
# Pf growth 96h: P. falciparum growth inhibition at 96 hours. P. falciparum luciferase reporter growth, 96 h. Potency, µM (titrated, usually from 28.7 µM), without a hit: at the highest dose activity change, negative = inhibition, usual class: inhibitors. 320,000 tested, 6.9% active. AID 504834; active = well fitted inhibition curve with a large enough effect; inconclusive = small, poorly fitted or top-dose-only effect, or another doubt; inactive = no such curve, though single readings can be large or run the other way; note: potency is the fitted concentration of half-maximal effect; % is set by controls: 0 for no effect and ±100 for the full control effect
#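 Erythrocytes infected with luciferase-expressing P. falciparum were dispensed at 2% hematocrit and 0.05% parasitemia (final), then incubated with compounds 96 hours at 37 C in 5% CO2. Luminescence after detection reagent addition reported growth.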
# NS1 function inh: influenza NS1 inhibition; 270,000 tested, 0.4% active; Potency, µM (doses to about 46.1 µM), without a hit: at the top dose activity, positive = more growth; note: potency is the fitted concentration of half-maximal effect; actives are rising curves; nearly all actives have a fitted effect of over 50% in size
#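 A cell-based growth assay was used: compounds that relieve NS1-induced slow growth of budding yeast raise OD600. Assay medium was yeast nitrogen base with ammonium sulphate and -URA supplement, pH 6.0, with 2% galactose.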
# Active calls of the source: *; i = inactive; ? = inconclusive; · = no result given; + = active, no number; [ ] = another dose, or the depositor's remark. Only some compounds are listed: those with a hit (about 21% of all), similar ones and a draw of the others. Unless noted, calls come from the whole dose curve.
SMILES,Cycloheximide cs,SARS PLP yeast,Pf growth 48h,Shiga toxin inh,Pf growth 96h,NS1 function inh
Cc1ccc(C2C(C(=O)c3cccs3)=C(O)C(=O)N2c2cccc(C)n2)cc1 (stereo not drawn),17.1*,-2.0%,13.8%,70.4*,34.0%,0.1%
Cc1cccc(-n2ncc3c(NC(C)C)ncnc32)c1,52.8*,-13.6%,161.8%,79.1*,223.8%,-73.5%
COc1ccc(CCNC(=O)CCNC(=O)c2ccc([N+](=O)[O-])cc2)cc1,-1.1,-1.1%,·,-2.1,-5.3%,1.4%
COc1ccc(/C=C/C(=O)NC2CCCCCC2)cc1S(=O)(=O)N1CCOCC1,19.3*,12.4%,?,21.5,9.28µM*,-0.6%
O=C(C1CCC(Cn2c(=S)[nH]c3ccccc3c2=O)CC1)N1CCN(c2ccccc2)CC1 (stereo not drawn),·,·,·,·,·,-10.1%
Cc1cc(Cl)ccc1NC(=O)C1COc2ccccc2O1 (stereo not drawn),37.3*,-12.4%,202.3%,86.7*,90.3%,-40.9%
CCOC(=O)c1ccc(NC(=O)c2nc[nH]c2C(=O)N2CCN(C(=O)OC(C)(C)C)CC2)cc1,0.7,1.9%,13.1µM*,-0.9,?,-2.4%
CC(CCc1ccccc1)NC(=O)CNC(=O)N1CC(=O)Nc2ccccc21 (stereo not drawn),-1.9,4.4%,2.6%,1.7,50.6%,12.4%
O=C(O)CCC(=O)NNc1ncnc2ccccc12,46.0*,-0.6%,22.9%,73.4*,16.5%,0.9%
CN(C)CCCN(C(=O)c1ccc(S(=O)(=O)N(C)C2CCCCC2)cc1)c1nc2ccc(Br)cc2s1,-0.7,0.5%,13.1µM*,7.8,?,-2.1%
CNC(=O)c1[nH]cnc1C(=O)N[C@@H](Cc1ccccc1)C(=O)OCc1ccccc1,5.0,-1.3%,8.2%,13.9,68.5%,0.2%
CCC(C)(C)NC(=O)C(c1cccc(OC)c1OC)N(Cc1ccccc1)C(=O)CCC(=O)Nc1cc(C)on1 (stereo not drawn),-3.7,-1.4%,?,-10.0,20.8%,19.8%
N#CC(Cc1ccc(O)c(O)c1)C(=O)N1CCc2ccccc21 (stereo not drawn),·,·,·,·,·,3.1%
O=C(Nc1nncs1)C1CC(=O)N(CCc2ccc(F)cc2)C1 (stereo not drawn),1.4,2.3%,7.3%,-3.6,0.0%,2.0%
CCCn1nnc(NC(=O)COc2ccc(Cl)cc2)n1,11.1,·,9.4%,12.0,21.2%,-14.6%
O=C(Nc1ccc(Br)cc1)C1CCCN1S(=O)(=O)c1cccs1 (stereo not drawn),-4.3,-4.5%,·,2.9,3.7µM*,-31.6%
COC(=O)CCCC(=O)NC(C)c1cnn(-c2ccccc2C)c1C (stereo not drawn),8.4,0.0%,24.0%,28.0,13.1µM*,2.7%
O=S(=O)(NCc1csc(-c2cccnc2)n1)c1ccc2c(c1)OCCO2,-4.3,8.6%,-2.6%,-4.8,2.94µM*,0.5%
COC(=O)C1=C(C)NC(C)=C(C(=O)NCCCN2CCC(c3ccccc3)(c3ccccc3)CC2)C1c1ccc([N+](=O)[O-])cc1 (stereo not drawn),-7.6,·,·,-13.5,·,·
Cc1cccc2[nH]c(CN(C)C(=O)CC3C(=O)NCCN3CC(C)(C)C)nc12 (stereo not drawn),-3.2,1.5%,?,10.5,5.0%,2.4%
CC(=O)Oc1ccc(C(=O)O)c(OC(C)=O)c1,-1.2,0.4%,-0.5%,-4.5,?,3.9%
C=CCNC(=O)c1ccccc1NC(=O)C1CC(=O)N(C(C)C)C1 (stereo not drawn),-1.2,3.4%,15.7%,·,-1.6%,8.2%
Cc1ccc(Cl)c(NC(=O)COC(=O)c2ccccc2C(=O)c2ccc(Cl)c([N+](=O)[O-])c2)c1Cl,-0.8,-2.9%,-28.9%,-10.3,-23.5%,7.5%
Cc1cc(C(=O)CSc2nnnn2C)c(C)n1C1CC1,56.1*,0.5%,376.7%,150.6*,194.7%,·
COc1ccc(C(=O)NC2CCCc3ccccc32)cc1S(=O)(=O)N1CCOCC1 (stereo not drawn),-2.1,0.2%,0.0%,-6.3,-29.8%,-6.8%
SMILES,Cycloheximide cs,SARS PLP yeast,Pf growth 48h,Shiga toxin inh,Pf growth 96h,NS1 function inh
O=C(N/N=C\c1ccc2c(c1)CCC2)c1ccccc1O,·,·,·,·,·,-8.0%
Cc1ccc2occ(C(=O)c3ccco3)c(=O)c2c1,18.3,-17.9%,28.3%,47.9*,3.6%,11.4%
CCOC(=O)c1ccc(Nc2ncnc3ccccc23)cc1,46.3*,-8.6%,2.4%,47.6,287.6%,·
Cc1cc(C)nc(Nc2cccc(Cl)c2)n1,15.1*,-10.1%,33.2%,33.6,14.9%,-19.9%
N#Cc1c(N)nc2c(c1-c1cccc(O)c1)CCCCCC2,-4.8,?,0.6%,-9.8,-6.3%,-1.1%
Cc1ccc(Nc2nnc(SCC(=O)NC3CCS(=O)(=O)C3)s2)c(C)c1 (stereo not drawn),12.2,-0.7%,?,2.4,2.62µM*,·
COc1ccccc1-c1cc(C(=O)N/N=C/c2ccc(C)s2)c2ccccc2n1,-0.4,12.1%[6.58 µM],·,7.8,1.47µM*,?
O=C(CN(Cc1ccccc1)C(=O)CCC(=O)Nc1nccs1)NCC1CCCO1 (stereo not drawn),-3.4,-1.1%,-21.5%,-5.3,13.3%,-0.6%
COC(=O)c1ccc(Nc2ncnc3c2cnn3-c2cccc(C)c2)cc1,9.9,3.2%,6.9%,8.9,?,-3.1%
CC(=O)Nc1ccc(NC(=O)c2ccc(C3SCC(=O)N3CCc3ccccc3)cc2)cc1 (stereo not drawn),-5.6,19.5%,-19.0%,-9.8,11.7µM*,2.8%
CCC[C@@H](CN[C@@H](CNC)C(C)C)NCCCCc1ccccc1,-3.3,-2.0%,?,-6.3,11.7µM*,-3.8%
CCN(CC)c1ccc(/C=N/OC(C)C(=O)Nc2ccc(C)cc2)cc1 (stereo not drawn),-2.3,-30.3%,-2.5%,-13.8,11.9%,12.0%
CCOc1ccc(NC(=O)C(c2ccccn2)N(C(=O)CCl)c2ccc(F)cc2)cc1 (stereo not drawn),32.0*,7.7%,?,+,347.2%,16.5%
COC(=O)c1ccc(NC(=O)CCN2C(=O)C3C4CCC(C4)C3C2=O)cc1 (stereo not drawn),9.2,3.1%,24.6%,4.4,?,-0.9%
O=C(NC1CCCC1)c1ccc2nc[nH]c2c1,-1.0,-0.6%,3.9%,15.9,-18.7%,-5.0%
FC(F)(F)c1ccc(C2[C@H]3CN(Cc4cccnc4)[C@H](c4ccccc4)C34CC2(c2ccccc2)C4)cc1 (stereo partly drawn),-4.1,-4.1%,2.94µM*,-1.6,2.33µM*,18.3%
Cc1ccccc1-n1c(O)c(C=Nc2ccc(N(C)C)cc2)c(=O)[nH]c1=O,11.0,-6.8%,2.62µM*,-7.4,1.85µM*,-36.9%
Cc1ccc(C(=O)NCc2ccc(N3CCN(C(=O)OC(C)(C)C)CC3)cc2)cc1,-1.4,-2.5%,15.5%,-21.8,-14.1%,3.5%
C=CCn1c(SCC(=O)Nc2ccc(-c3nc4ccc(C)cc4s3)cc2)nnc1-c1ccccc1,42.0*,-5.5%,207.1%,84.1*,176.5%,2.9%
O=C(NCc1ccccc1)c1ccc(Br)o1,5.9,-6.4%,9.4%,-13.8,-9.2%,-5.9%
COc1cccc2c1C(=N)c1c(O)c3c(c(O)c1C2=O)C[C@](O)(C(C)=O)C[C@@H]3O[C@H]1C[C@H](N)[C@@H](O)[C@H](C)O1,·,·,·,·,·,2.6%
CC(=O)Nc1ccc(SCC(=O)NC(=O)c2ccccc2Br)cc1,·,2.4%,-1.7%,·,23.9%,·
CCCC[C@H](NC(C)=O)C(=O)N[C@H]1CC(=O)NCCCC[C@@H](C(N)=O)NC(=O)[C@H](Cc2c[nH]c3ccccc23)NC(=O)[C@H](CCCN=C(N)N)NC(=O)[C@@H](Cc2ccccc2)NC(=O)[C@H](Cc2cnc[nH]2)NC1=O,44.2,·,·,·,·,·
O=C(/C=C/c1ccccc1)c1ccc2c(c1)OCCCCO2,42.8*,-11.5%,121.9%,41.4*,i,-30.4%
